The record followed here is PubChem BioAssay (Tox21).

The nature of experiment [1]: qHTS assay to identify small molecule agonists of the RXR signaling pathway - cell viability counter screen (AID 1159529). Also: nearly all actives have a fitted effect of over 50% in size. Also: potency is read from the fitted curve at half-maximal effect. A digest of the protocol:
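Luminescence from CellTiter-Glo (30 min, RT) measured viability in the same wells as the beta-lactamase reporter readout. Cells: GeneBLAzer RXR-alpha HEK 293T, 2% charcoal-stripped FBS. Compound exposure 16 hr, 37 C.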
(Quantitative high-throughput screening tests each substance at several concentrations.)

Experiment [2] can be described thus: qHTS assay to identify small molecule antagonists of the retinoid acid receptor (RAR) signaling pathway - cell viability counter screen (AID 1159551). Also: nearly all actives have a fitted effect of over 35% in size. A digest of the protocol: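 Seed C3RL4 cells; next day add compound, then retinol to 1 uM final; incubate 6 h at 37 C; add CellTiter-Glo; read luminescence after 30 min at RT.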
Experiment [3] in a line: qHTS assay to identify small molecule antagonists of the estrogen related receptor (ERR) signaling pathway - cell viability counter screen (AID 1224818). The essentials: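 In the same ERR cell assay, compound-treated wells (17.5 h, 37 C) were multiplexed with a fluorogenic viability reagent, CellTiter-Fluor, read after 30 min to flag cytotoxic substances.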
The nature of experiment [4]: qHTS assay to identify small molecule antagonists of the estrogen related receptor (ERR) signaling pathway (AID 1224819;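 also: luminescence from an ERR-driven luciferase reporter measured with One-Glo reagent; nearly all actives have a fitted effect of over 50% in size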). The essentials: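 qHTS in ERR cells, 2,000/well, 1536 format. Cpd (DMSO) added after 6 h settle, 18 h 37 C. One-Glo luminescence, 30 min RT.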
A short description of experiment [5]: qHTS assay to identify small molecule agonists of the estrogen related receptor (ERR) signaling pathway (AID 1224820). A digest of the protocol:
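Quantitative HTS of the LOPAC library used NTP ERR reporter cells treated 18 h at 37 C. Signal is luminescence after One-Glo addition and a 30 min room-temperature incubation.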

Experiment [6] deals with estrogen-related receptor alpha (ERRalpha) with PGC-1alpha coactivator, human. Description: qHTS assay to identify small molecule antagonists of the estrogen related receptor signaling pathway with the pleiotropic PPARgamma coactivator (PGC) (AID 1224821; calls by dose curve;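 also: lower luminescence signal means antagonism of PGC/ERR signalling; nearly all actives have a fitted effect of over 50% in size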). The essentials:
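Quantitative HTS for antagonism: PGC/ERR cells received compounds after 6 h attachment and were incubated 18 h at 37 C, with luminescence (One-Glo) as the endpoint.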

The nature of experiment [7]: qHTS assay to identify small molecule antagonists of the estrogen related receptor signaling pathway with the pleiotropic PPARgamma coactivator (PGC) cell viability counter screen (AID 1224822). The essentials:
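Compounds in DMSO, with positive and negative controls, were applied to PGC/ERR cells (2,000/well) and left 17.5 h at 37 C before CellTiter-Fluor detection.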

Experiment [8] can be described thus: qHTS assay to identify small molecule agonists of the estrogen related receptor signaling pathway with the pleiotropic PPARgamma coactivator (PGC) (AID 1224823). A digest of the protocol: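 Cell-based luciferase assay in the NTP-supplied PGC/ERR line, 2,000 cells/well; 18 h compound exposure at 37 C, luminescence after One-Glo.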
Experiment [9] in a line: qHTS assay to identify small molecule antagonists of the estrogen related receptor (ERR) signaling pathway from Tox21 library - cell viability counter screen (AID 1224834). Also: nearly all actives have a fitted effect of over 30% in size. Also: potency is read from the fitted curve at half-maximal effect. The essentials: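 CellTiter-Fluor fluorescence measured; ERR cells; 17.5 h compound incubation at 37 C; 30 min reagent step.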
The target of experiment [10] is Luciferin 4-monooxygenase (Photinus pyralis) (UniProt P08659). Description: qHTS assay to identify small molecule inhibitors of firefly luciferase (AID 1224835). Also: nearly all actives have a fitted effect of over 25% in size. Also: potency is read from the fitted curve at half-maximal effect. A digest of the protocol:
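Quantitative HTS format; KM concentrations of both substrates. Purified P. pyralis FLuc activity quantified from luminescence images.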

Experiment [11] can be described thus: qHTS assay to identify small molecule agonists of the constitutive androstane receptor (CAR) signaling pathway - cell viability counter screen (AID 1224836). Also: nearly all actives have a fitted effect of over 45% in size. Also: potency is read from the fitted curve at half-maximal effect. A digest of the protocol:
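Viability read-out: CellTiter-Fluor fluorescence after 23 h compound exposure at 37 C/5% CO2 in double-stable HepG2-CYP2B6-hCAR cells, with PK11195 present at 0.75 uM final; compounds tested in 15-point titration.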

A short description of experiment [12]: qHTS assay to identify small molecule antagonists of the constitutive androstane receptor (CAR) signaling pathway - cell viability counter screen (AID 1224837). Also: nearly all actives have a fitted effect of over 45% in size. Also: potency is read from the fitted curve at half-maximal effect. A digest of the protocol:
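Using CellTiter-Fluor, viability is scored in HepG2 cells stably carrying hCAR and a 2.2kb CYP2B6 reporter after 23 hr compound exposure across 15 concentrations, with CITCO present at 50 nM.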

A short description of experiment [13]: qHTS assay to identify small molecule antagonists of the estrogen related receptor signaling pathway with the pleiotropic PPARgamma coactivator (PGC) from Tox21 10K library - cell viability counter screen (AID 1224840; active = well fitted cell-killing curve with a large enough effect in the repeat runs, not every such curve was filed as active; also: nearly all actives have a fitted effect of over 40% in size; also: potency is read from the fitted curve at half-maximal effect). The essentials:
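Here the PGC/ERR cells serve as a cytotoxicity control: they are exposed to compounds for 17.5 hours at 37 C, and live-cell signal is quantified using CellTiter-Fluor fluorescence.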

The nature of experiment [14]: qHTS assay to identify small molecule antagonists of the estrogen related receptor signaling pathway with the pleiotropic PPARgamma coactivator (PGC) from Tox21 10K library (AID 1224841; call rule not given here; also: actives are mostly falling curves and most rising ones were filed inactive; nearly all actives have a fitted effect of over 50% in size; also: potency is read from the fitted curve at half-maximal effect). The essentials: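 Each well held 2,000 PGC/ERR cells, pre-incubated six hours (37 C, 5% CO2). Test substances in DMSO were added by pin tool and left for 18 h at 37 C before luciferase detection by One-Glo.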

Experiment [15] deals with Nuclear receptor subfamily 1 group I member 3 (Homo sapiens) (UniProt Q14994). Description: qHTS assay to identify small molecule antagonists of the constitutive androstane receptor (CAR) signaling pathway (AID 1224838).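 Also: HepG2 cells stably expressing hCAR with CYP2B6 luciferase reporter stimulated by CITCO; nearly all actives have a fitted effect of over 40% in size.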 The essentials: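 Reporter luminescence was quantified after 24 h exposure of hCAR/CYP2B6-2.2kb double-stable HepG2 cells to compounds at 15 concentrations in the presence of 50 nM CITCO final.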

For experiment [16] the target is unchanged. Nature of the experiment: qHTS assay to identify small molecule agonists of the constitutive androstane receptor (CAR) signaling pathway (AID 1224839). Also: nearly all actives have a fitted effect of over 15% in size. Also: potency is read from the fitted curve at half-maximal effect.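 As to activation: HepG2 cells stably carrying human CAR and a CYP2B6 luciferase reporter.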 The essentials: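 Luminescence read-out (ONE-Glo, 30 min, room temperature) from double-stable HepG2-CYP2B6-hCAR cells exposed 24 h to 15-point compound series in presence of 0.75 uM PK11195 final.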
The target of experiment [17] is Thyrotropin receptor (Homo sapiens) (UniProt P16473). Nature of the experiment: qHTS assay to identify small molecule agonists of the thyroid stimulating hormone receptor (TSHR) signaling pathway (AID 1224843; calls by dose curve; also: nearly all actives have a fitted effect of over 45% in size). The essentials:
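TSHR-expressing HEK293 cells (800 per well) were exposed to compounds for 30 min at room temperature. cAMP was then detected by HTRF competition with cAMP-d2 and anti-cAMP cryptate, read after 1 h at room temperature. Fifteen concentrations, triplicate.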

The nature of experiment [18]: qHTS assay to identify small molecule antagonists of the retinoic acid receptor (RAR) signaling pathway (AID 1159552; also: nearly all actives have a fitted effect of over 50% in size; also: potency is read from the fitted curve at half-maximal effect). The essentials:
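Luminescence from a RARE luciferase reporter in C3RL4 cells served as read-out. Cells received compounds together with 1 uM final retinol and incubated 6 hr at 37 C before detection reagent was added for 30 min at room temperature.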

The nature of experiment [19]: qHTS assay to identify small molecule agonists of the retinoic acid receptor (RAR) signaling pathway (AID 1159553). Also: potency is read from the fitted curve at half-maximal effect. The following applies: C3RL4 RARE luciferase reporter, agonist, 6 h; activation: at 73.3 µM (top of the series) unless noted. The essentials:
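Activation of retinol signaling was monitored via a RARE luciferase reporter in C3RL4 cells. After 6 hr compound treatment at 37 C, detection reagent was added for 30 min at room temperature before luminescence reading.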

“And” between values parts separate entries of the source, which are not always exact repeats. Equal values may be shown once. Inconclusive results are not listed. Some compounds were tested as several samples or in several runs, with calls that do not always agree. The source made the active and inactive calls. Unless noted, calls follow the shape of the dose curve; as a rule, active = well fitted curve in the direction sought with a large enough effect in the repeat runs; inconclusive = weak or mixed curves; inactive = no such curve, though single readings can be large; an effect the other way counts as inactive or inconclusive.

Chain of Thyrotropin receptor (Homo sapiens) (P16473 whole entry, looked up): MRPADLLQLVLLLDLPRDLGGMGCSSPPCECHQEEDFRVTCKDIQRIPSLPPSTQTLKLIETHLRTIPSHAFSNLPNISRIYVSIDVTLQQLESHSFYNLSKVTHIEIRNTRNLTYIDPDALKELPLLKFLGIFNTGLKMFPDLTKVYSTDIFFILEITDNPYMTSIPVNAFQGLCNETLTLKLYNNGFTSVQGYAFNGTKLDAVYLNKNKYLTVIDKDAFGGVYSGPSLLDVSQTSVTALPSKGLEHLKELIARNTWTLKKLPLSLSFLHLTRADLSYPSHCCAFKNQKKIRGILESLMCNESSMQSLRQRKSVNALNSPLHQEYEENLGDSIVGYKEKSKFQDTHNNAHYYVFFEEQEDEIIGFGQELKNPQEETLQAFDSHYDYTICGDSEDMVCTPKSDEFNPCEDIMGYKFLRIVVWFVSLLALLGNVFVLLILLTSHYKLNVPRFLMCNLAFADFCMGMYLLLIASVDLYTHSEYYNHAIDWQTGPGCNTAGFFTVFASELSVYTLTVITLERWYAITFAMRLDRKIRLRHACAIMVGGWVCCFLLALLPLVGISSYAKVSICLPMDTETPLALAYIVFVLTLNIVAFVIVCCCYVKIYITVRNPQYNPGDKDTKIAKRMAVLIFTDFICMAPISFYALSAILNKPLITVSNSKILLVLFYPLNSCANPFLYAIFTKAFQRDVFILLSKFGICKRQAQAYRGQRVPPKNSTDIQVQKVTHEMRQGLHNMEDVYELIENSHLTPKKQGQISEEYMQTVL
Chain of Nuclear receptor subfamily 1 group I member 3 (Homo sapiens) (Q14994 whole entry, looked up): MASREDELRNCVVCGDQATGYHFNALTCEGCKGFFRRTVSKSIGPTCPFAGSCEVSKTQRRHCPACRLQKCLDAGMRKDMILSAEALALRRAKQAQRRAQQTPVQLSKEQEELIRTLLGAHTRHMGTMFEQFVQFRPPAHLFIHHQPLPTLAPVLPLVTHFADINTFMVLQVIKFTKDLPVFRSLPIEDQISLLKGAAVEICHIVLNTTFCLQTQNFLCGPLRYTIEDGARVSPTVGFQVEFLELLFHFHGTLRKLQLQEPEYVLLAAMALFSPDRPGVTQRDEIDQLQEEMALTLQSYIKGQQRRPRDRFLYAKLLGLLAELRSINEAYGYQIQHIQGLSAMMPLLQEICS
Chain of Luciferin 4-monooxygenase (Photinus pyralis) (P08659 whole entry, looked up): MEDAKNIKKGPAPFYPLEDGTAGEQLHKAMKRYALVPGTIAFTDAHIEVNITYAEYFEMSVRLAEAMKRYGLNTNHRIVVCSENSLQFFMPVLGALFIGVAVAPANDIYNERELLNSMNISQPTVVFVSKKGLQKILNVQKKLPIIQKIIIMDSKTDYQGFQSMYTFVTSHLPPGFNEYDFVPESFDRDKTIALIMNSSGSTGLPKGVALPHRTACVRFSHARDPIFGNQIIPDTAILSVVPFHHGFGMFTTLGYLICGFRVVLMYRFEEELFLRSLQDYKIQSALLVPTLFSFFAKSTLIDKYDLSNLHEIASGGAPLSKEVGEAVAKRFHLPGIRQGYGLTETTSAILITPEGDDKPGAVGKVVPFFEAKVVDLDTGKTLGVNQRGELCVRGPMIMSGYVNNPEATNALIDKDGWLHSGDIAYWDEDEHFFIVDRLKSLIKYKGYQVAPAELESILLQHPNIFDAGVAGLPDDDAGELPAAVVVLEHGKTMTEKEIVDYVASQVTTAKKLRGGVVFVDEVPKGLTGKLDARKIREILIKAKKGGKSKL

For the compound `O=S(=O)(O)C(F)(F)C(F)(F)C(F)(F)C(F)(F)C(F)(F)C(F)(F)C(F)(F)C(F)(F)F`, the Potency result in experiment [1] was “inactive and 19.5 µM (active)”; in [10], 75.8 µM (active) and 71 µM (active); in experiment [14], “inactive and 5.45 µM (active)”. The Potency entry in [2], in experiment [4], in [6], in experiment [7], in experiment [9] and in [11] was “inactive” in each case. For the same compound, the Potency result in experiment [12] and in experiment [13] was “inactive” in each case. Besides, the result in experiment [3], in experiment [5] and in experiment [8] was inactive.

Turning to `CCN(CC)C(=O)C(C)Oc1cccc2ccccc12` (configuration not stated), the Potency entry in [1], in experiment [2], in experiment [10], in experiment [11], in [12] and in experiment [15] was “inactive” throughout. Further, the Potency entry in experiment [13] is “inactive”. In addition, in experiment [16], the Potency was 54.9 µM (active) and 61.1 µM (active).

Regarding `c1ccc(C2CO2)cc1` (configuration not stated), the Potency entry in experiment [1], in experiment [2], in experiment [9], in [10], in experiment [11] and in experiment [12] was “inactive” throughout. In addition, the Potency entry in experiment [13] and in [17] was “inactive” throughout.

Turning to `Nc1ccc([N+](=O)[O-])cc1N`, the Potency entry in experiment [1] and in [14] was “inactive” in each case. Moreover, the Potency in experiment [18] was 13.7 µM (active) and inactive; in experiment [19], 68.5 µM (active) and 68.6 µM (active); in experiment [10], 79.6 µM (active); in experiment [11], 48.5 µM (active); in experiment [12], 61.1 µM (active) and 27.3 µM (active); in experiment [13], 43.2 µM (active).

For `O=C(O)CF`, the Potency result in experiment [1], in experiment [2], in experiment [9], in [10], in experiment [11] and in experiment [12] was “inactive” in each case. The Potency entry in experiment [13] was “inactive”.

`CCCCCCCCCC(CC)c1ccc(S(=O)(=O)O)cc1` (configuration not stated): the Potency result in experiment [2], in experiment [7], in experiment [10], in experiment [11] and in experiment [12] was “inactive” in each case. Besides, in experiment [3], the compound was classed as inactive. Further, the Potency in experiment [9] is 61.8 µM (active) and inactive.

Regarding `N#Cc1cccnc1`, the Potency result in experiment [1], in [2], in experiment [10], in [11], in experiment [12] and in [15] was “inactive” throughout. Further, the Potency result in experiment [16], in [13] and in experiment [14] was “inactive” in each case.

On to `CCNCC`, for which the Potency entry in [1], in experiment [2], in experiment [9], in experiment [10], in experiment [11] and in experiment [12] was “inactive” each time. Also, the Potency result in experiment [13], in [14] and in experiment [17] was “inactive” in each case.

For the compound `COc1ccc(CO)cc1`, the Potency entry in experiment [1], in [2], in experiment [11], in [12], in experiment [13] and in experiment [17] was “inactive” throughout.

Take `CC(C)=CC1C(C(=O)OCN2C(=O)C3=C(CCCC3)C2=O)C1(C)C` (configuration not stated): the Potency entry in [2], in [9], in experiment [10], in [11], in experiment [12] and in experiment [13] was “inactive” throughout.
